Laboratory results reported in PubChem BioAssay (NCATS).
“And” between values parts separate entries of the source, which are not always exact repeats. Equal entries are not always repeated. Inconclusive results are not listed. The source made the active and inactive calls. Unless noted, the call rests on the fitted dose curve; in most records, active means well fitted curve in the direction sought with a large enough effect; inconclusive means small, poorly fitted or top-dose-only effect, or another doubt; inactive means no such curve, though single readings can be large; an effect the other way counts as inactive or inconclusive.

How the values were obtained:
[1] = molecular target: Cytochrome P450 2C9 (Homo sapiens) (UniProt P11712); assay: Cytochrome P450 family 2 subfamily C member 9 (CYP2C9) small molecule antagonists: luciferase biochemical (cell-free) qHTS assay (AID 1645842; active means well fitted curve in the direction sought with a large enough effect in the repeat runs; an effect the other way counts as inactive or inconclusive; further: nearly all actives have a fitted effect of over 55% in size; further: potency means the concentration at half of the fitted maximal effect)
Chain of Cytochrome P450 2C9 (Homo sapiens) (P11712 whole entry, looked up): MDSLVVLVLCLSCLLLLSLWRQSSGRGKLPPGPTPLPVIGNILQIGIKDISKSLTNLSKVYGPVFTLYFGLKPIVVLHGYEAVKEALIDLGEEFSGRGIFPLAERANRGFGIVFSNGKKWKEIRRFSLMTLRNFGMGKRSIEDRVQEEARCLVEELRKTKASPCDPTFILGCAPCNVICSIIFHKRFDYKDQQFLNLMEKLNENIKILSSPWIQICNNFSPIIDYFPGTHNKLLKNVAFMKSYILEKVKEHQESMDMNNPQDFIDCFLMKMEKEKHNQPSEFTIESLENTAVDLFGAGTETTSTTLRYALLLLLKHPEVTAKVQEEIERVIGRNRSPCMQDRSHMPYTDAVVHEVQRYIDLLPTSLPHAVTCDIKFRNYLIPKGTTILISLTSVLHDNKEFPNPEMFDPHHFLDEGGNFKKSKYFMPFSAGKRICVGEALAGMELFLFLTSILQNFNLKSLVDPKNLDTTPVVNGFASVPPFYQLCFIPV
Outline: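 P450-Glo CYP2C9 system: proluciferin substrate with enzyme in mix containing 0.4% BSA, 10 min at room temperature, then NADPH regeneration solution added and incubated 1 h at 37C. Detection reagent stopped reaction; luminescence read after 20 min as RLU.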

[2] = Primary qHTS for inhibitors of nuclear receptor binding SET domain protein 2 (NSD2) in an isogenic RCH-ACV NSD2 p.E1099K mutant (9B) (AID 1645876); further: potency means the concentration at half of the fitted maximal effect; nearly all actives have a fitted effect of over 70% in size
[3] = Primary qHTS for inhibitors of nuclear receptor binding SET domain protein 2 (NSD2) in an RCH-ACV wild type WT cells (2C) (AID 1645877); further: nearly all actives have a fitted effect of over 70% in size; further: potency means the concentration at half of the fitted maximal effect
Papain (Carica papaya) = Papain (Carica papaya) (UniProt P00784); assay: Primary qHTS assay for inhibitors of the protease papain (AID 1645873);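 further: papain turnover of Z-FR-AMC read as the AMC fluorescence gain over 10 min; series mostly up to about 50 µM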
Chain of Papain (Carica papaya) (P00784 whole entry, looked up): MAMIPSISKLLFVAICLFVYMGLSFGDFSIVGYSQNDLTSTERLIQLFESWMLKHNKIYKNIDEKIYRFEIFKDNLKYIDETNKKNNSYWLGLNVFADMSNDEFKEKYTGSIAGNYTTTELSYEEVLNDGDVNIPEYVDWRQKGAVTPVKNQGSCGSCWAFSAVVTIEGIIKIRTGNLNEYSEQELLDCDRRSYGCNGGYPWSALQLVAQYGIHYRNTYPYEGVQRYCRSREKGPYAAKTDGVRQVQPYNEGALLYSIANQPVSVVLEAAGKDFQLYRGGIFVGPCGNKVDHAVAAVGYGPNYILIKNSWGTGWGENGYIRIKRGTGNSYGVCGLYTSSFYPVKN

SMILES: Cc1c(C(=O)Nc2ccc(N3CCC(N4CCOCC4)CC3)c(C#N)c2)cnn1-c1ccc(Cl)cc1
- Potency [1]: 2.13 µM (active)
- Potency [2]: 0.23 µM (active)
- Potency [3]: 0.23 µM (active)

SMILES: C[C@@H]1CCCN1CCc1cc2cc(-c3ccc(C#N)cc3)ccc2o1
- Potency [1]: inactive
- Potency [3]: 20.5 µM (active)

SMILES: COc1ccccc1N1CCN(c2ncnc3n[nH]c(Br)c23)CC1
- Potency [1]: 7.56 µM (active)
- Potency [2]: 23 µM (active)
- Potency [3]: 16.3 µM (active)

SMILES: O=S1(=O)CCN(Cc2cc(NCC3CCOCC3)c3[nH]c(-c4ccccc4)cc3c2)CC1
- Potency [1]: 3.38 µM (active)
- Potency [3]: 10.3 µM (active)

SMILES: O=C(NCC1(c2nc(-c3ccccc3)cs2)CCOCC1)c1cccc(-c2noc(C(F)(F)F)n2)c1
- Potency [1]: 3.01 µM (active)
- Potency [3]: 25.8 µM (active)

SMILES: C#CCOc1ccc2c(c1)c(-c1ccc(C(C)C)cc1)nc(=O)n2C(C)C
- Potency [1]: 2.68 µM (active)
- Potency [2]: 8.17 µM (active)
- Potency [3]: 11.5 µM (active)

SMILES: Cc1cc(C)nc(SCC(=O)Nc2ncc(Cc3cccc4ccccc34)s2)n1
- Potency [1]: 10.7 µM (active)
- Potency [3]: inactive

SMILES: CCOC(=O)c1cnc2ccc(-c3cncc(NS(=O)(=O)c4ccccc4)c3)cn12
- Potency [1]: 0.134 µM (active)
- Potency [2]: 0.29 µM (active)
- Potency [3]: 0.258 µM (active)

SMILES: CN1CC2CN(c3ccc4oc5ccccc5c(=O)c4c3)CC2C1 (centres undefined)
- Potency [1]: inactive
- Potency [3]: 12.6 µM (active)

SMILES: Cc1cc(C)c(-n2cc(C)c3c(Cl)nc(C)nc32)c(C)c1
- Potency [1]: 10.7 µM (active)
- Potency [3]: inactive

SMILES: NC(=O)c1cccc2[nH]c(-c3ccc(C4CCCN4)cc3F)nc12 (centres undefined)
- Potency [1]: 10.7 µM (active)
- Potency [3]: 18.3 µM (active)

SMILES: CCCC(=O)C1(c2ccccc2)CCN(C(=O)[C@@H](Cc2ccc(OC)cc2)NC(=O)[C@@H](N)Cc2cncn2C)CC1
- Potency [1]: 19 µM (active)
- Potency [3]: 18.3 µM (active)

SMILES: Cn1cc(-c2ccc3c(c2)CCN3C(=O)Cc2cccc(C(F)(F)F)c2)c2c(N)ncnc21
- Potency [1]: 12 µM (active)
- Potency [3]: inactive

SMILES: CC(C)c1ccc(NC(=O)c2cccs2)c(-c2nc3ccccc3[nH]c2=O)c1
- Potency [1]: 10.7 µM (active)
- Potency [3]: 16.3 µM (active)

SMILES: CC(C)(C)c1ccc(C(=O)Nc2cc(Cl)c(Br)cc2C(=O)O)cc1
- Potency [1]: 16.9 µM (active)
- Potency [3]: 11.5 µM (active)

SMILES: NCCCC(=O)O
- outcome (Papain (Carica papaya)): inactive

SMILES: Cn1c(=O)c2c(ncn2Cc2ccc(C(C)(C)C)cc2)n(C)c1=O
- Potency [1]: 23.9 µM (active)
- Potency [2]: 6.49 µM (active)
- Potency [3]: 7.28 µM (active)

SMILES: CCCCNc1ncc2c(-c3ccc(S(=O)(=O)N4CCOCC4)cc3)nn(C3CCC(O)CC3)c2n1 (centres undefined)
- Potency [1]: 9.52 µM (active)
- Potency [3]: 1.03 µM (active)

SMILES: S=C(c1ccc(-c2ccc(Cl)c(Cl)c2)o1)N1CCCCC1
- Potency [1]: 3.38 µM (active)
- Potency [3]: inactive

SMILES: CCCCCCOC(=O)/N=C(\N)c1ccc(NCc2nc3cc(C(=O)N(CCC(=O)OCC)c4ccccn4)ccc3n2C)cc1
- Potency [1]: inactive
- Potency [2]: 20.5 µM (active)
- Potency [3]: 16.3 µM (active)

SMILES: COc1ccc(NC(=O)c2ccc(-c3ccc(-c4nnc(C)o4)cc3C)cc2)cc1N1CCN(C)CC1
- Potency [1]: 19 µM (active)
- Potency [2]: 20.5 µM (active)
- Potency [3]: 10.3 µM (active)

SMILES: CCOC(=O)N1CCC(CN(Cc2ccc(Cl)cc2)Cc2ccc([N+](=O)[O-])s2)C1 (centres undefined)
- Potency [1]: 4.25 µM (active)
- Potency [3]: 20.5 µM (active)

SMILES: O=C(NCCN1CCC(n2c(=O)[nH]c3ccccc32)CC1)c1ccc2ccccc2c1
- Potency [1]: 7.56 µM (active)
- Potency [3]: 16.3 µM (active)

SMILES: O=C(NCCCc1ccccc1)C1CCC(CNS(=O)(=O)c2cccc3nsnc23)CC1 (centres undefined)
- Potency [1]: 9.52 µM (active)
- Potency [3]: 11.5 µM (active)

SMILES: Cc1noc(C)c1-c1cc(O)cc(C(O)c2ccccc2)c1 (centres undefined)
- Potency [1]: 0.849 µM (active)
- Potency [2]: 0.916 µM (active)
- Potency [3]: 1.03 µM (active)

SMILES: CC(C)c1cc(-c2ccc(F)c3ccccc23)nc(N)n1
- Potency [1]: 4.25 µM (active)
- Potency [3]: inactive

SMILES: CN1CCN(C2=Nc3ccccc3Nc3ccc(OS(=O)(=O)C(F)(F)F)cc32)CC1
- Potency [1]: 10.7 µM (active)
- Potency [3]: 16.3 µM (active)

SMILES: CCCCNc1ncc(-c2ccc(CN3CCOCC3)cn2)c(NC2CCC(O)CC2)n1 (centres undefined)
- Potency [1]: inactive
- Potency [3]: 632 nM (active) and 1.15 µM (active)

SMILES: CCCNCCc1ccc(NS(=O)(=O)c2ccc(OC(F)(F)F)cc2)cc1
- Potency [1]: 8.49 µM (active)
- Potency [3]: 14.5 µM (active)

SMILES: Cc1c(C(=O)NCc2cccnc2)nn(-c2ccc(Cl)cc2Cl)c1-c1ccc(Cl)cc1
- Potency [1]: 5.35 µM (active)
- Potency [3]: 20.5 µM (active)

SMILES: CC(F)(F)CN1CCOc2c(nn(-c3ccccc3Cl)c2-c2ccc(Cl)cc2)C1=O
- Potency [1]: 13.5 µM (active)
- Potency [3]: 18.3 µM (active)
